# Several values for one entry are separate records, joined by “and”; a condition that tells them apart may be missing. Equal values may be shown once. Results filed as inconclusive are left out. A call without a number means that no potency is given here. Activity calls are given as the source filed them. Calls follow the shape of the dose curve; as a rule, active = well fitted curve in the direction sought with a large enough effect; inconclusive = small, poorly fitted or top-dose-only effect, or another doubt; inactive = no such curve, though single readings can be large; an effect the other way counts as inactive or inconclusive.
# What was measured:
# CRL-7250 [1] = test: Cytotoxic Profiling of Annotated Libraries Using Quantitative High-Throughput Screening (AID 1296008); conditions: Five cell lines viability, CellTiter-Glo ATP luminescence, 48-72 h; max response: active compounds read low; also: nearly all actives have a fitted effect of over 60% in size; also: potency is read from the fitted curve at half-maximal effect
# Summary of the method: (§1)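 Cytotoxicity was measured as CellTiter-Glo ATP luminescence, read after 10 min at room temperature. Compound treatment of the cells lasted 48 or 72 hr at 37 degrees Celsius in a qHTS format.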
# KB-3-1 = test: as above; conditions: Five cell lines viability, CellTiter-Glo ATP luminescence, 48-72 h; max response: active compounds read low
# Summary of the method: as §1
# NIH3T3 [2] = test: as above; conditions: Five cell lines viability, CellTiter-Glo ATP luminescence, 48-72 h; max response: active compounds read low
# Summary of the method: as §1
# MCC-13 = test: qHTS assay to identify novel small-molecules to repurpose for Merkel cell carcinoma treatment (AID 1296009); conditions: MCC and control cell lines, CellTiter-Glo viability, 72 h; series mostly up to 46 µM; also: nearly all actives have a fitted effect of over 60% in size; also: potency is read from the fitted curve at half-maximal effect
# Summary of the method: (§2)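 72 hr, 37 degree celsius; NPC 8-pt / MIPE 11-pt dose response; compound pinned in DMSO; CellTiter-Glo, 10 min RT, luminescence; normalized to no-cell and DMSO controls.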
# MCC-26 = test: as above; conditions: MCC and control cell lines, CellTiter-Glo viability, 72 h; series mostly up to 46 µM
# Summary of the method: as §2
# MKL-1 = test: as above; conditions: MCC and control cell lines, CellTiter-Glo viability, 72 h; series mostly up to 46 µM
# Summary of the method: as §2
# WaGa = test: as above; conditions: MCC and control cell lines, CellTiter-Glo viability, 72 h; series mostly up to 46 µM
# Summary of the method: as §2
# CAOV3 = test: Primary qHTS to identify gynecologic anti-cancer compounds using libraries of approved drugs and bioactive compounds (AID 1345084); conditions: Gynecologic cancer cell panel viability, ATPlite luminescence, 48 h; series mostly up to 57.5 µM; also: nearly all actives have a fitted effect of over 55% in size
# Summary of the method: (§3)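 Luminescence from the ATPlite ATP-monitoring reagent indicates viable cell number; lower signal means cytotoxicity. Cells received compound 16 h after seeding and were exposed for 48 h across five concentrations.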
# CASKI = test: as above; conditions: Gynecologic cancer cell panel viability, ATPlite luminescence, 48 h; series mostly up to 57.5 µM
# Summary of the method: as §3
# MKL-2 = test: qHTS assay to identify novel small-molecules to repurpose for Merkel cell carcinoma treatment (AID 1296009); conditions: MCC and control cell lines, CellTiter-Glo viability, 72 h; series mostly up to 46 µM; also: nearly all actives have a fitted effect of over 60% in size; also: potency is read from the fitted curve at half-maximal effect
# Summary of the method: as §2
# UISO = test: as above; conditions: MCC and control cell lines, CellTiter-Glo viability, 72 h; series mostly up to 46 µM
# Summary of the method: as §2
# CRL-7250 [3] = test: as above; conditions: MCC and control cell lines, CellTiter-Glo viability, 72 h; series mostly up to 44.8 µM
# Summary of the method: as §2
# TAB165 = test: qHTS profiling for inhibitors of Plasmodium falciparum proliferation (AID 504749); also: nearly all actives have a fitted effect of over 60% in size; conditions: P. falciparum in erythrocytes, SYBR Green DNA, 72 h; series mostly up to 28.7 µM
# Summary of the method: (§4)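 Infected RBCs, 0.3% parasitemia/2.5% Hct final; cpd 72 h, 37 C, 5% CO2; lysis buffer with saponin/triton/SYBR Green I, o/n RT dark; FI 485/535; norm. to artemisinin (0.29 uM) and DMSO.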
# W2 = test: as above; conditions: P. falciparum in erythrocytes, SYBR Green DNA, 72 h; series mostly up to 28.7 µM
# Summary of the method: as §4
# HaCat [4] = test: Cytotoxic Profiling of Annotated Libraries Using Quantitative High-Throughput Screening (AID 1296008); conditions: Five cell lines viability, CellTiter-Glo ATP luminescence, 48-72 h; max response: active compounds read low; also: nearly all actives have a fitted effect of over 60% in size; also: potency is read from the fitted curve at half-maximal effect
# Summary of the method: as §1
# NIH3T3 [5] = test: qHTS assay to identify novel small-molecules to repurpose for Merkel cell carcinoma treatment (AID 1296009); conditions: MCC and control cell lines, CellTiter-Glo viability, 72 h; at 44.8 µM (top of the series) unless noted; also: nearly all actives have a fitted effect of over 60% in size; also: potency is read from the fitted curve at half-maximal effect
# Summary of the method: as §2
# C33A = test: Primary qHTS to identify gynecologic anti-cancer compounds using libraries of approved drugs and bioactive compounds (AID 1345084); conditions: Gynecologic cancer cell panel viability, ATPlite luminescence, 48 h; series mostly up to 57.5 µM; also: nearly all actives have a fitted effect of over 55% in size
# Summary of the method: as §3
# HACAT [6] = test: qHTS assay to identify novel small-molecules to repurpose for Merkel cell carcinoma treatment (AID 1296009); conditions: MCC and control cell lines, CellTiter-Glo viability, 72 h; at 44.8 µM (top of the series) unless noted; also: nearly all actives have a fitted effect of over 60% in size; also: potency is read from the fitted curve at half-maximal effect
# Summary of the method: as §2
smiles,measurement,setting,value
Clc1ccc(CCC(Cn2ccnc2)Sc2c(Cl)cccc2Cl)cc1 (stereo not given),max response,CRL-7250 [1],-0.661% (inactive)
same,max response,KB-3-1,1.06% (inactive)
same,max response,NIH3T3 [2],-8.13% (inactive) and -9.95% (inactive)
same,Potency,MCC-13,inactive
same,Potency,MCC-26,inactive
same,Potency,MKL-1,inactive
same,Potency,WaGa,inactive
same,Potency,CAOV3,inactive
same,Potency,CASKI,inactive
C[C@@H]1[C@@H](CC(C[C@H]2O[C@@H]3O[C@]4(C)CC[C@@H]5[C@H](C)CC[C@@H]([C@H]2C)[C@@]35OO4)C[S+](=O)([O-])c2ccc(COC(=O)N(C)C)cc2)O[C@@H]2O[C@]3(C)CC[C@H]4[C@H](C)CC[C@@H]1[C@@]24OO3 (stereo not given in full),Potency,KB-3-1,1.32 µM (active)
same,Potency,MKL-1,1.18 µM (active)
same,Potency,MKL-2,0.59 µM (active)
same,Potency,UISO,0.526 µM (active)
Cc1nc2n(c(=O)c1CCN1CCC(c3noc4cc(F)ccc34)CC1)CCC[C@H]2O,outcome,CRL-7250 [3],inactive [at 17.4 µM]
CC(=O)[C@H]1CC[C@H]2[C@@H]3CC[C@H]4C[C@H](O)CC[C@]4(C)[C@H]3C(=O)C[C@]12C,Potency,TAB165,inactive
same,Potency,W2,inactive
same,max response,CRL-7250 [1],-2.84% (inactive)
same,max response,HaCat [4],0.502% (inactive)
same,max response,KB-3-1,-4.21% (inactive)
same,outcome,NIH3T3 [2],inactive
same,Potency,MCC-13,inactive
same,Potency,MCC-26,inactive
same,Potency,MKL-1,inactive
same,Potency,MKL-2,inactive
same,outcome,NIH3T3 [5],inactive
same,Potency,UISO,inactive
same,Potency,WaGa,inactive
same,Potency,C33A,inactive
same,Potency,CAOV3,inactive
same,Potency,CASKI,inactive
C[C@@H]1[C@@H](C(=O)C[C@H]2O[C@@H]3O[C@]4(C)CC[C@@H]5[C@H](C)CC[C@@H]([C@H]2C)[C@@]35OO4)O[C@@H]2O[C@]3(C)CC[C@H]4[C@H](C)CC[C@@H]1[C@@]24OO3,Potency,CRL-7250 [1],4.18 µM (active)
same,Potency,HaCat [4],5.26 µM (active)
same,Potency,MCC-26,inactive
same,Potency,MKL-1,14.8 µM (active)
same,Potency,MKL-2,0.662 µM (active)
same,Potency,UISO,0.372 µM (active)
same,Potency,WaGa,2.64 µM (active)
CC1OC(C)OC(C)O1 (stereo not given),Potency,TAB165,inactive
same,Potency,W2,inactive
same,outcome,HACAT [6],inactive
same,Potency,MCC-13,inactive
same,Potency,MKL-1,inactive
same,Potency,MKL-2,inactive
same,outcome,NIH3T3 [5],inactive
same,Potency,UISO,inactive
same,Potency,WaGa,inactive
same,Potency,C33A,inactive
same,Potency,CAOV3,inactive
same,Potency,CASKI,inactive
CN1CCC(=C2c3ccccc3C=Cc3ccccc32)CC1,outcome,CRL-7250 [3],inactive
